Results filed as inconclusive are left out. Entries that show only a call come without a potency. Activity calls are given as the source filed them. Calls come from the whole dose curve; as a rule, active = well fitted inhibition curve with a large enough effect; inconclusive = small, poorly fitted or top-dose-only effect; inactive = flat fitted curve, though single readings scatter.
molecular target: Calcium and integrin-binding protein 1 (Homo sapiens) (UniProt Q99828); assay: Primary qHTS for Identification of Calcium Integrin Binding Protein 1 (CIB1) Competitor (AID 1508620); conditions: CIB1-GST / FITC-alphaIIb peptide fluorescence polarization; series mostly up to 57.7 µM;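 note: GST tagged CIB1 binding a fluorescein labelled alphaIIb integrin peptide tracer; top concentration of the series differs between compounds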
In short: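 Fluorescence polarization competition: CIB1-GST (1 uM final) preincubated with compound 15 min at room temperature, then FITC-labeled alphaIIb peptide (100 nM final) added for another 15 min. Polarization read at Ex 480/Em 540.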

Calcium and integrin-binding protein 1 (Homo sapiens), sequence (Q99828 whole entry, looked up): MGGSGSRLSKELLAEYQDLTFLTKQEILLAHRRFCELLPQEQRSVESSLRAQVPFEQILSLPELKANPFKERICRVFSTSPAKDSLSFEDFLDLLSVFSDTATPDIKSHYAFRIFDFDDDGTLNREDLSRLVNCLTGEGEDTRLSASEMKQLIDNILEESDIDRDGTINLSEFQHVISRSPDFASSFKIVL

Question: With C/C=C/C=C/C=C/C(=O)O[C@@H]1[C@@H](OC)C2=C(C(=O)N(C(C)C(=O)O)C2)[C@@]2(C)CCCC(C)(C)[C@H]12 (stereo not given in full) as the compound, how does the Potency read?
Answer: inactive

Question: O=C(NCC(=O)N1CC[C@H](NC2CCC(O)(c3ccc(-c4ncccn4)cn3)CC2)C1)c1cccc(C(F)(F)F)c1 (stereo not given in full) was tested. Which Potency did it give?
Answer: inactive

Question: Which Potency does the source give for CCCCNC(=O)[C@@H]1Cc2ccccc2N1C(=O)[C@@H](N)CC here?
Answer: inactive

Question: How did the Potency turn out when C/C(=C\CO)CC/C=C(\C)C(=O)O[C@H]1[C@H](OC2OC=C(C(=O)O)C3CCC(C)(O)C23)O[C@H](CO)[C@@H](O)[C@@H]1O (stereo not given in full) was run?
Answer: inactive

Question: How did the Potency turn out when O=C(COc1ccc(Cl)cc1)NC1CCC(NC(=O)COc2ccc(Cl)cc2)CC1 (stereo not given) was run?
Answer: inactive

Question: Which Potency does the source give for CC(C)C(=O)O[C@@H]1[C@@H](O)[C@@H](O[C@H]2O[C@H](CO)[C@@H](O)[C@H](O)[C@H]2O)O[C@H](CO)[C@H]1O here?
Answer: inactive

Question: Which Potency does the source give for CC(=O)O[C@H]1C[C@@H]2[C@]3(CC[C@]4(C)[C@@H](C5(C)CCC(C(C)(C)O)O5)[C@@H](O)C[C@@]24C)C[C@@]32CC[C@H](O[C@@H]3OC[C@@H](O)[C@H](O)[C@H]3O)C(C)(C)[C@H]12 (stereo not given in full) here?
Answer: inactive

Question: Which Potency does the source give for CC(C)C(=O)c1cn(CC(=O)COc2ccc(Oc3ccccc3)cc2)c2ccc(C(=O)O)cc12 here?
Answer: inactive

Question: With C=C(C)[C@H]1C[C@@H](O)C(=C)CC[C@@H](O)C(=C)[C@@H](O)C1 as the compound, how does the Potency read?
Answer: inactive

Question: Which Potency does the source give for CC(=O)N[C@H]1CCN(c2ccc(C3=NOC(CN[S+](=O)([O-])C(C)C)C3)cc2F)C1 (stereo not given in full) here?
Answer: inactive

Question: O=C(O)c1ccc(CCCc2ccc(OCCc3ccc(F)cc3)cc2)o1 was tested. Which Potency did it give?
Answer: inactive

Question: For COc1c2c(c(C)c3c1C(=O)OC3)O[C@@]1(C)C[C@@H](O)[C@]34O[C@](OC)(CC[C@]3(C)[C@H]1C2)OC4(C)C, which Potency is on record?
Answer: inactive

Question: With CCCC1=CC2=C(CO1)C(=O)C(C)(OC(=O)c1c(C)cc(OC)cc1O)C(O)C2 (stereo not given) as the compound, how does the Potency read?
Answer: inactive

Question: O=C(O[C@@H]1O[C@H](CO)[C@@H](O)[C@H](O)[C@H]1O)c1c(O)cc(O)cc1/C=C/c1ccccc1 was tested. Which Potency did it give?
Answer: inactive

Question: How did the Potency turn out when CC(=O)[C@@H]1CC[C@]2(C(=O)O)CC[C@]3(C)C(CCC4[C@@]5(C)CC[C@H](O)C(C)(C)C5CC[C@]43C)C12 (stereo not given in full) was run?
Answer: inactive

Question: How did the Potency turn out when CN1C(=O)c2ccccc2NC(=O)[C@]12O[C@@H]2c1cccc(O)c1 was run?
Answer: inactive

Question: O=S(=O)(NC1CCNCC1)c1cc(S(=O)(=O)c2ccccc2)ccc1C(F)(F)F was tested. Which Potency did it give?
Answer: inactive

Question: Which Potency does the source give for CCn1nnnc1NCc1ccc(C(C)C)cc1 here?
Answer: inactive

Question: With COc1ccc2c(c1)OC[C@]1(O)c3cc4c(cc3O[C@H]21)OCO4 as the compound, how does the Potency read?
Answer: inactive

Question: How did the Potency turn out when CC(C)Nc1cc(-c2c[nH]c(C(=O)N[C@H](CO)c3cccc(Cl)c3)c2)c(Cl)cn1 was run?
Answer: inactive

Question: How did the Potency turn out when C/C=C(\C)C(=O)O[C@H]1[C@H](O)[C@]2(COC(C)=O)[C@H](O)C[C@]3(C)C(=CCC4[C@@]5(C)CC[C@H](O[C@@H]6O[C@H](C(=O)O)[C@@H](O[C@@H]7O[C@H](CO)[C@@H](O)[C@H](O)[C@H]7O)[C@H](O)[C@H]6O[C@@H]6O[C@H](CO)[C@@H](O)[C@H](O)[C@H]6O)[C@](C)(CO)C5CC[C@]43C)[C@@H]2CC1(C)C (stereo not given in full) was run?
Answer: inactive

Question: CC1(C)CC[C@]2(C(=O)O[C@@H]3O[C@H](CO)[C@@H](O)[C@H](O)[C@H]3O)CC[C@]3(C)C(=CCC4[C@@]5(C)C[C@@H](O)[C@H](O)C(CO)(CO)C5CC[C@]43C)C2[C@@H]1O (stereo not given in full) was tested. Which Potency did it give?
Answer: inactive

Question: Which Potency does the source give for CCNC(=O)CCC/C=C\C[C@@H]1[C@@H](/C=C/C(O)CCc2ccccc2)[C@@H](O)C[C@@H]1O (stereo not given in full) here?
Answer: inactive

Question: With CC(=O)OC(CSC1CCC(=O)OC(C)CCC(=O)C1)C(=O)O (stereo not given) as the compound, how does the Potency read?
Answer: inactive

Question: COc1ccc(/C=C/C(=O)O[C@@H]2[C@@H](O)[C@H](C)O[C@@H](OC3C4C=COC(O[C@@H]5O[C@H](CO)[C@@H](O)[C@H](O)[C@H]5O)C4C4(CO)OC34)[C@@H]2O)cc1OC (stereo not given in full) was tested. Which Potency did it give?
Answer: inactive

Question: Nc1c(Br)cc(Br)cc1CNC1CCC(O)CC1 (stereo not given) was tested. Which Potency did it give?
Answer: inactive

Question: With Cc1cc(Nc2ncc(Cl)c(Nc3ccccc3S(=O)(=O)C(C)C)n2)c(OC(C)C)cc1C1CCNCC1 as the compound, how does the Potency read?
Answer: inactive

Question: For C(#Cc1cccc(CN2CCOCC2)c1)CCN1CCCCC1, which Potency is on record?
Answer: inactive

Question: For CN1CC[C@@H](NC(=O)Nc2ccc(C#N)cc2)C[C@@H]1c1nc2ccccc2[nH]1, which Potency is on record?
Answer: inactive

Question: Which Potency does the source give for Cc1c(-c2ccnn2C)cc(C(=O)NCc2ccc(S(C)(=O)=O)cn2)c(=O)n1-c1cccc(C(F)(F)F)c1 here?
Answer: inactive

Question: Which Potency does the source give for c1ccc(C(OC2CCN(CCCc3nn[nH]n3)CC2)c2ccccc2)cc1 here?
Answer: inactive

Question: Which Potency does the source give for NS(=O)(=O)NCCNc1nonc1C(=Nc1ccc(F)c(Br)c1)NO here?
Answer: inactive

Question: For CC1=C2C3OC(=O)C(C)C3(O)CCC2(C)CCC1=O (stereo not given), which Potency is on record?
Answer: inactive

Question: With CCc1cc2c(=O)c(-c3nc4ccccc4s3)coc2c(CN2CCCCC2)c1O as the compound, how does the Potency read?
Answer: inactive

Question: C=C1C2(CCC(=O)OC2(C)C)CC(OC(=O)/C(C)=C/C)C2(C)C13OC14C(=O)OC(C)(C(=O)C12C(=O)OC4C)C3OC(C)=O (stereo not given) was tested. Which Potency did it give?
Answer: inactive

Question: With O=C(O)C[C@H]1CCC(=O)[C@@H]1C/C=C\CCOC1OC(CO)C(O)C(O)C1O (stereo not given in full) as the compound, how does the Potency read?
Answer: inactive

Question: For C[C@H](NCc1ccc(OCc2ccccc2F)cc1)C(N)=O, which Potency is on record?
Answer: inactive

Question: How did the Potency turn out when COC(=O)CC1(O)C(=O)Nc2ccccc21 (stereo not given) was run?
Answer: inactive

Question: Which Potency does the source give for COc1cc(C2OCC3C(c4ccc(OC5OC(CO)C(O)C(O)C5O)c(OC)c4)OCC23)ccc1O (stereo not given) here?
Answer: inactive

Question: Which Potency does the source give for CC1(C)C(=O)C(C)(C)c2cc(C(=O)Nc3ccc(C(=O)O)cc3)ccc21 here?
Answer: inactive
